These results are taken from PubChem BioAssay (NCATS).

“And” between values parts separate entries of the source, which are not always exact repeats. Equal values may be shown once. Values without a mark were called inactive. Records with an inconclusive call do not appear. The source made the active and inactive calls. Unless noted, calls come from the whole dose curve; as a rule, active = well fitted curve in either direction with a large enough effect (not every such curve was filed as active); inconclusive = small, poorly fitted or top-dose-only effect, or another doubt; inactive = flat fitted curve, though single readings scatter.

Assay [1] in a line: AP1 Signaling Pathway (AID 357).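 Note: ME-180 reporter cells stimulated with EGF at its EC50 level; % is set by controls: 0 for no effect and ±100 for the full control effect.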 In outline:
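Modulation of EGF-driven AP-1 transcription was assessed with a beta-lactamase reporter in ME-180 cells. Compound and EC50 EGF were co-incubated 5 hours at 37 °C before 2.5-hour CCF4 loading at room temperature and dual-emission reading.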

Assay [2] concerns the target Cytochrome P450 1A2 (Homo sapiens) (UniProt P05177). Briefly: p450-cyp1a2 (AID 410; calls by dose curve; note: potency is the fitted concentration of half-maximal effect;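 for activity change, negative = inhibition: -100% = full effect of reference inhibitor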). The essentials:
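Human CYP1A2 (20nM) demethylated Luciferin-ME at its Km (100uM) in 100mM KPO4. After 10 min compound preincubation, NADPH regeneration ran the reaction 60 min at room temperature. Luciferin was read by luminescence, normalized to 57 uM furafylline.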

Assay [3] can be described thus: Cell Viability - BJ (AID 421; calls by dose curve;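 note: potency is the fitted concentration of half-maximal effect; cells exposed to compound for 40 hours at 37 °C before readout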). Conditions: BJ fibroblast viability, qHTS. In outline: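 Quantitative HTS: ATP depletion in BJ cells after 40 hr compound exposure in complete culture medium, detected with CellTiter-Glo; AC50 from standard Hill fits.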
Assay [4] can be described thus: Cell Viability - Jurkat (AID 426;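 active = dose-dependent loss of cell ATP signal giving a full or clear fitted curve, ranked by lower potency value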; note: potency is the fitted concentration of half-maximal effect). Conditions: qHTS. In outline:
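Jurkat (clone E6-1, human T-cell leukemia) cells, 5000/well in complete medium, were exposed to compound for 40 hr at 37 °C. Viability was read as intracellular ATP by CellTiter-Glo luminescence; AC50 came from Hill fits of concentration-response data.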

The nature of assay [5]: Cell Viability - Hek293 (AID 427;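 active = compounds whose dose-response curve shows a full or clear partial loss of cell viability, called from curve shape rather than a numeric limit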;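 note: potency is the fitted concentration of half-maximal effect; cells exposed to compound for 40 hours at 37 °C before reading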). As to conditions: qHTS. In outline:
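AC50 values derive from Hill-modelled concentration-response of ATP-based luminescence, normalized between DMSO-only and 100 uM tamoxifen controls. Cells were exposed in complete culture medium for 40 hr at 37 °C before detection.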

The nature of assay [6]: Cell Viability - HepG2 (AID 433; calls by dose curve;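 note: potency is the fitted concentration of half-maximal effect; potency for ATP loss meaning cytotoxicity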). Conditions: qHTS. The essentials: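 ATP luminescence (CellTiter-Glo) after 40 h compound exposure, 37 °C, HepG2, 1500 cells/well, complete medium. Normalized: DMSO = basal, 100 uM tamoxifen = 100% inhibition. AC50 via standard Hill equation.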
The nature of assay [7]: Cell Viability - MRC5 (AID 434; calls by dose curve;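 note: potency is the fitted concentration of half-maximal effect; potency reflects cytotoxicity seen as loss of intracellular ATP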). As to conditions: MRC5 lung fibroblast viability, qHTS. In outline:
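MRC5 normal human lung fibroblasts (1500/well) were treated with compounds for 40 hr at 37 °C in complete medium, and viable cells were measured as intracellular ATP by CellTiter-Glo luminescence. AC50 came from Hill fits, normalized to DMSO and 100 uM tamoxifen.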

Assay [8] can be described thus: Cell Viability - SK-N-SH (AID 435; calls by dose curve; note: potency is the fitted concentration of half-maximal effect). Conditions: SK-N-SH neuroblastoma cell viability qHTS. In outline:
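CellTiter-Glo ATP luminescence, 20 min RT read; cells pre-plated 5 hr, compound 40 hr at 37 °C, 1500 cells/well, complete medium. Normalized DMSO = 0, 100 uM tamoxifen = 100% inhibition; Hill-fit AC50.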

Assay [9] can be described thus: NFAT Signaling Pathway (AID 444).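 Note: carbachol stimulus at about its EC50 of 1 µM final; % is set by controls: 0 for no effect and ±100 for the full control effect.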 As to conditions: Jurkat NFAT-bla M1, carbachol, beta-lactamase ratio, 5 h. In outline: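 Jurkat cells carrying an NFAT-driven β-lactamase reporter and co-transfected muscarinic M1 receptor were treated with compound plus carbachol (1 uM final, an EC50 level) for 5 h at 37 °C. CCF4 loading followed for 1 h at RT; 460/530 nm ratio gave %activity.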

A short description of assay [10]: Stat Signaling Pathway (AID 446).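 Note: ME-180 cervical cancer cells given 40 pM IL-6 alongside compound; SIE-controlled beta-lactamase reporter measured as 460/530 nm FRET emission ratio; % is set by controls: 0 for no effect and ±100 for the full control effect.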 The essentials:
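IL-6/STAT signaling read in ME-180 cells via an SIE beta-lactamase reporter. Stimulus was 40 pM IL-6 (its AC50) for 5 hrs, so both activation and inhibition register.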

Assay [11] deals with Glucocorticoid receptor (Homo sapiens) (UniProt P04150). Briefly: GR-GFP Redistribution (AID 450;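 active = compounds whose dose series gives a full or clear partial fitted curve of increased nuclear translocation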; note: potency is the fitted concentration of half-maximal effect). As to conditions: U2OS GR-GFP nuclear translocation, laser cytometry, 2 h.
For assay [12] the target is unchanged. The experiment in a line: GR-EFC Redistribution (AID 451; calls by dose curve; note: potency is the fitted concentration of half-maximal effect). As to conditions: CHO-K1 GR-EFC translocation, beta-gal luminescence, 2 h. The essentials:
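CHO-K1 cells stably expressing nuclear-localized β-gal enzyme acceptor and GR fused C-terminally to the enzyme donor fragment; ligand-driven nuclear translocation restores β-gal by complementation. Compounds titrated up to 46 uM final, 2 h at 37 °C; luminescence read.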

Assay [13] concerns the target Mitogen-activated protein kinase 10 (Mus musculus) (UniProt Q61831). Briefly: JNK3 AlphaScreen Assay (AID 530).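 Note: kinase came from lysate of stimulated human HepG2 cells; signal reports phosphorylation of biotinylated GST-cJun 1-79 at Ser73 with 10 µM ATP; % is set by controls: 0 for no effect and ±100 for the full control effect.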 The essentials: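 JNK3 came from HepG2 lysates pre-activated with IL-1beta and TNF-alpha and phosphorylated biotinylated GST-cJun (1-79) at 10 uM ATP, pH 7.6, room temperature. Compounds were titrated. AlphaScreen signal used anti-phospho-cJun (Ser73) antibody.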

Assay [14] in a line: Cell Viability - N2a (AID 540; active = well fitted curve in the direction sought with a large enough effect; an effect the other way counts as inactive or inconclusive;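 note: plate controls were DMSO alone for no effect and tamoxifen control for full effect; nearly all actives have a fitted effect of over 45% in size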). As to conditions: N2a mouse neuroblastoma cell viability; activity change, negative = cytotoxicity: at 92.2 µM (top of the series). In outline: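 Mouse neuroblastoma N2a cells (1500/well) were preincubated 5 hr at 37 °C, then exposed to compounds for 40 hr at 37 °C in complete medium. Viability was read as intracellular ATP by CellTiter-Glo luminescence; AC50 from Hill fits.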

Assay [15] can be described thus: Cell Viability - NIH 3T3 (AID 541; active = well fitted curve in the direction sought with a large enough effect; an effect the other way counts as inactive or inconclusive; note: nearly all actives have a fitted effect of over 25% in size; note: potency is the fitted concentration of half-maximal effect;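 for activity change, negative = cytotoxicity: plate controls were DMSO alone for no effect and tamoxifen positive control for full effect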). As to conditions: NIH 3T3 cell viability, qHTS; activity change, negative = cytotoxicity: at 92.2 µM (top of the series). In outline:
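NIH 3T3 mouse embryo fibroblasts (1000 cells/well) were plated in complete medium and treated with compound for 40 hr at 37 °C. Viability was read as intracellular ATP by CellTiter-Glo luminescence; AC50 values came from Hill-equation fits of concentration-response data.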

Assay [16] can be described thus: Cell Viability - HUV-EC-C (AID 542; active = well fitted curve in the direction sought with a large enough effect; an effect the other way counts as inactive or inconclusive; note: % is set by controls: 0 for no effect and ±100 for the full control effect; nearly all actives have a fitted effect of over 35% in size). In outline:
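HUV-EC-C normal human vascular endothelial cells, 1000 cells/well, pre-incubated 5 hr at 37 °C, then exposed to compounds for 40 hr at 37 °C in complete medium. Viability measured as intracellular ATP by CellTiter-Glo luminescence; AC50 from Hill fits.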

Assay [17] is described as follows: Cell Viability - SH-SY5Y (AID 544; active = well fitted curve in the direction sought with a large enough effect; an effect the other way counts as inactive or inconclusive;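 note: 0% = DMSO alone and -100% = 100 µM tamoxifen; nearly all actives have a fitted effect of over 55% in size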). Conditions: SH-SY5Y neuroblastoma cell viability; viability change, negative = cytotoxic: at 92.2 µM (top of the series). The essentials:
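Human neuroblastoma SH-SY5Y cells (1500/well) in complete medium were exposed to compounds for 40 hr at 37 °C; intracellular ATP was then quantified by CellTiter-Glo luminescence after 20 min at room temperature. AC50 came from Hill-equation concentration-response fits.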

A short description of assay [18]: Cell Viability - Renal Proximal Tubule (AID 545; active = well fitted curve in the direction sought with a large enough effect; an effect the other way counts as inactive or inconclusive;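 note: 0% = DMSO only and -100% = 100 µM tamoxifen; nearly all actives have a fitted effect of over 40% in size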). In outline:
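Rat kidney proximal tubule cells, freshly isolated; 1000 cells/well, 5 hr settle, compound 40 hr 37 °C. CellTiter-Glo 20 min RT, luminescence read. AC50 by standard Hill fit.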

Assay [19] in a line: Cell Viability - Mesenchymal (AID 546; active = well fitted curve in the direction sought with a large enough effect; an effect the other way counts as inactive or inconclusive;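 note: cells exposed to compound for 40 hours before reading; 0% = DMSO only and -100% = 100 µM tamoxifen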). In outline:
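Normal human renal glomerulus-derived kidney mesenchymal cells, 1000 per well in complete medium, were treated with compounds for 40 hr at 37 °C. Viability was read as intracellular ATP by CellTiter-Glo luminescence; AC50 values came from Hill-equation fits of qHTS concentration-response data.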

Sequence of Glucocorticoid receptor (Homo sapiens) (P04150 whole entry, looked up): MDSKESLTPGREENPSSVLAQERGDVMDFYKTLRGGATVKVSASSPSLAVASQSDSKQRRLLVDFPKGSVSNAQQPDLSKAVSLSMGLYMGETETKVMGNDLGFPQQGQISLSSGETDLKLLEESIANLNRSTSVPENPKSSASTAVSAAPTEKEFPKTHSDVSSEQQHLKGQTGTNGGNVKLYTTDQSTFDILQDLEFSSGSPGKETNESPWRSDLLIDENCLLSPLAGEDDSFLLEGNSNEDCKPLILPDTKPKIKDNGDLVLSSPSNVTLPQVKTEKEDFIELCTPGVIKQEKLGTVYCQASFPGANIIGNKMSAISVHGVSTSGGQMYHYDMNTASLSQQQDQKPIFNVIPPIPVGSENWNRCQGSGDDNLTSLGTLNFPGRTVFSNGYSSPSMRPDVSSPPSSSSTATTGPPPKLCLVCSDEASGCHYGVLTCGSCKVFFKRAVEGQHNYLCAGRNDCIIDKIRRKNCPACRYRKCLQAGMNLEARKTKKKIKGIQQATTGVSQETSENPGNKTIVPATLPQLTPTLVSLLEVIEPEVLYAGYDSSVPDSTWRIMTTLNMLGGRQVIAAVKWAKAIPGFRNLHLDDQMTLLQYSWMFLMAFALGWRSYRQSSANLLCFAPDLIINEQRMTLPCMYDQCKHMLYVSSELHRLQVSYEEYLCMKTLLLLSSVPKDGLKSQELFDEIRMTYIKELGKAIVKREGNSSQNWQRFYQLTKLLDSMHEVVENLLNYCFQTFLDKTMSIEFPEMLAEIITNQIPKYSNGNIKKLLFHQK
Sequence of Cytochrome P450 1A2 (Homo sapiens) (P05177 whole entry, looked up): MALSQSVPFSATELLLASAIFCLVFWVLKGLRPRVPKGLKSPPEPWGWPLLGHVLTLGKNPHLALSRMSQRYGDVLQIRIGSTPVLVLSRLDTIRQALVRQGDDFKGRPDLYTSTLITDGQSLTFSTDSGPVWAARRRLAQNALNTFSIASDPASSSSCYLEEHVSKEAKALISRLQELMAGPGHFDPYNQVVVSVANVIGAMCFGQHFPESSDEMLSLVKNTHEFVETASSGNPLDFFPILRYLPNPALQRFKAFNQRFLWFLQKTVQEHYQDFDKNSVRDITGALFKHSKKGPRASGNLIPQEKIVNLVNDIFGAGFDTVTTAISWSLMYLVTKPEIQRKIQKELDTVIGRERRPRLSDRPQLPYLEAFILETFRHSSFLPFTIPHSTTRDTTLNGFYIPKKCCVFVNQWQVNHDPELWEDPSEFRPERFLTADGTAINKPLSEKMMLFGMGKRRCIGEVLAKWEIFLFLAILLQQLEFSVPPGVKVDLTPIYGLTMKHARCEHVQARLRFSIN

Regarding `COc1ccc2c(c1)c(CC(=O)O)c(C)n2C(=O)c1ccc(Cl)cc1`, the call in assay [1], in [10], in assay [13], in assay [16] and in assay [19] was inactive. In addition, the Potency in assay [2] is 10 µM (active); in assay [3], over 92 µM; in assay [4] it was over 92 µM; in assay [5], over 92 µM; in [6], over 92 µM; in assay [7], over 92 µM. Besides, the Potency was over 92 µM in assay [8]; > 46 µM and > 20.6 µM in [11]; > 46 µM and > 20.6 µM in [12]. For the same compound, the activity change, negative = inhibition was -5.62% and 13.9% in assay [9] (at 17.2 µM (top of the series)); 8.92% in assay [9] (at 38 µM (top of the series)). In [14], the activity change, negative = cytotoxicity was 0.758%. For the same compound, the Potency result in assay [15], in assay [17] and in assay [18] was “inactive” throughout.

For `CCC1(c2ccccc2)C(=O)NCNC1=O`, the result in [1], in [10], in assay [13], in assay [16] and in assay [19] was inactive. The Potency result in assay [2], in [15], in [17] and in assay [18] was “inactive” throughout. For the same compound, the Potency in assay [3], in [4], in [5], in assay [6], in assay [7] and in assay [8] was over 92 µM in each case. Besides, the Potency was > 46 µM and > 20.6 µM in assay [11]; > 46 µM and > 20.6 µM in assay [12]. Also, the activity change, negative = inhibition in [9] (at 17.2 µM (top of the series)) was -2.38% and -28.2%; in assay [9] (at 38 µM (top of the series)), 0.117%. Moreover, the activity change, negative = cytotoxicity in [14] was -14.7%.

Consider `CS(=O)(=O)Nc1ccc([N+](=O)[O-])cc1Oc1ccccc1`, for which the compound was called inactive in assay [1], in assay [10] and in [13]. Besides, the Potency in assay [2] is 15.8 µM (active) and 12.6 µM (active). In [9] (at 17.2 µM (top of the series)), the activity change, negative = inhibition is -5.4% and -1.94%.

On to `O=c1c(-c2ccc(O)cc2)coc2cc(O)cc(O)c12`, for which the result in assay [1], in assay [10], in [13] and in [16] was inactive. In addition, the Potency in assay [2] was 10 µM (active) and 5.01 µM (active); in assay [3], over 92 µM; in [5], over 92 µM; in assay [6], over 92 µM; in [7], over 92 µM; in assay [11], over 46 µM. The Potency in [12] was over 46 µM; in [15], 25.1 µM (active). For the same compound, in assay [9] (at 38 µM (top of the series)), the activity change, negative = inhibition is -8.04%. Also, the activity change, negative = cytotoxicity in assay [14] is 0.0672%. Also, the viability change, negative = cytotoxic in assay [17] is -86.9% (active).

Regarding `Cn1ccc2cc3c(cc21)CCN3C(=O)Nc1cccnc1`, the compound was called inactive in assay [1], in assay [10] and in assay [13]. Besides, the Potency in assay [2] is 25.1 nM (active) and 3.98 nM (active); in [11] it was over 46 µM; in assay [12], over 46 µM. The activity change, negative = inhibition in [9] (at 38 µM (top of the series)) is -1.4%.

`Clc1ccc2c(c1)C(N1CCNCC1)=Nc1ccccc1O2`: the compound was classed as inactive in assay [1], in assay [10] and in assay [13]. Besides, the Potency in assay [2] is 12.6 µM (active) and 3.98 µM (active); in assay [11], > 46 µM and > 20.6 µM; in assay [12] it was > 46 µM and > 20.6 µM.
